{"source": "PubChem BioAssay (EPA / NIEHS)", "key": {"NCBI gene 24521": {"tested_on": "NCBI gene 24521", "experiment": "NVS_IC_rKATPCh: NovaScreen (NVS) Ion Channel Assay for rat Potassium Channel, ATP-Sensitive (KATPCh) (AID 2283319)", "outline": "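Rat cortical membranes; radioligand binding at ATP-sensitive K channel site, filter-based scintillation counting 2 h after dosing. Single-point duplicate screen at 25 uM, hits rerun in concentration-response up to 50 uM; loss of signal versus DMSO.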"}, "[1]": {"target": "Sodium channel protein type 1 subunit alpha (Rattus norvegicus) (UniProt P04774)", "experiment": "NVS_IC_rNaCh_site2: NovaScreen (NVS) Ion Channel Assay for rat Sodium Channel, Site 2 (NaCh) (AID 2283322);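 further: hit means loss of radioligand binding signal relative to DMSO so AC50 marks displacement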", "outline": "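Membranes: rat forebrain. Format: competitive radioligand displacement, filter separation, scintillation readout, 1 h exposure. Primary screen in duplicate at 25 uM; actives retested in concentration series.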"}, "[2]": {"target": "rat Glutamate, AMPA Site (AMPA), Gria1 (gene 50592) (UniProt P19490)", "sequence (P19490 whole entry, looked up)": "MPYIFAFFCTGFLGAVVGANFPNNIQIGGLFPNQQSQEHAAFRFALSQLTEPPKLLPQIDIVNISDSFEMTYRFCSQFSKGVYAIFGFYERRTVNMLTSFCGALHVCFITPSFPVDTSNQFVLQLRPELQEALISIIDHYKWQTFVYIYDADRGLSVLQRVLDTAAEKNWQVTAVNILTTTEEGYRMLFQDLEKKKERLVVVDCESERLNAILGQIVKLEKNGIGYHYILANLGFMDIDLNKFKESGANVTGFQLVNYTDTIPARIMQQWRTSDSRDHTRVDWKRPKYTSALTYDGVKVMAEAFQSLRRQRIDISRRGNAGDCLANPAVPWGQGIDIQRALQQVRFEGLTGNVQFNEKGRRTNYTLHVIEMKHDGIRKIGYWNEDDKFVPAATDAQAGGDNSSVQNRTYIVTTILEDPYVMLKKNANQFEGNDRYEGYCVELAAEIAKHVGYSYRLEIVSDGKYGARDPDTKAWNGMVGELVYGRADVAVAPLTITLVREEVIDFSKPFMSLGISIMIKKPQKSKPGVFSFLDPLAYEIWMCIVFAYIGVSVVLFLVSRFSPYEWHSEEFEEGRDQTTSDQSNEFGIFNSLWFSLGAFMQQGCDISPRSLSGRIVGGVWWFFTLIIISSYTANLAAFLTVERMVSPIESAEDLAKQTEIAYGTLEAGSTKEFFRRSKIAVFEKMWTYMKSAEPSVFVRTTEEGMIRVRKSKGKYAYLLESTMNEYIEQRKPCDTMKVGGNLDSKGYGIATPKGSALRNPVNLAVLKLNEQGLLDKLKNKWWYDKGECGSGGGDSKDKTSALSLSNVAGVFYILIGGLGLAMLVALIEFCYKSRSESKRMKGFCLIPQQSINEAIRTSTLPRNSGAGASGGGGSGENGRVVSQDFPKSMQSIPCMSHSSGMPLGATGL", "experiment": "NVS_LGIC_rAMPA: NovaScreen (NVS) Ligand-Gated Ion Channel Assay for rat Glutamate, AMPA Site (AMPA) (AID 2283324)", "outline": "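Rat forebrain membranes; radioligand binding read 1 h after dosing by filtration and scintillation counting. Duplicate single-point screen at 25 uM, then concentration-response to 50 uM for threshold hits (e.g. 30% inhibition); loss of signal vs DMSO.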"}, "[3]": {"target": "rat Gamma-Aminobutyric Acid Type A Receptor, Non-Selective (GABAR-NonSelective), Gabra1 (gene 29705) (UniProt P62813)", "experiment": "NVS_LGIC_rGABAR_NonSelective: NovaScreen (NVS) Ligand-Gated Ion Channel Assay for rat Gamma-Aminobutyric Acid Type A Receptor, Non-Selective (GABAR-NonSelective) (AID 2283326)", "outline": "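Radioligand displacement on rat whole-brain extract, 1 h, filter scintillation readout; signal loss fitted versus DMSO. Primary screen in duplicate at 25 uM; hits (e.g. ≥30% inhibition) retested in concentration-response up to 50 uM.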"}, "[4]": {"target": "Small conductance calcium-activated potassium channel protein 1 (Rattus norvegicus) (UniProt P70606)", "sequence (P70606 whole entry, looked up)": "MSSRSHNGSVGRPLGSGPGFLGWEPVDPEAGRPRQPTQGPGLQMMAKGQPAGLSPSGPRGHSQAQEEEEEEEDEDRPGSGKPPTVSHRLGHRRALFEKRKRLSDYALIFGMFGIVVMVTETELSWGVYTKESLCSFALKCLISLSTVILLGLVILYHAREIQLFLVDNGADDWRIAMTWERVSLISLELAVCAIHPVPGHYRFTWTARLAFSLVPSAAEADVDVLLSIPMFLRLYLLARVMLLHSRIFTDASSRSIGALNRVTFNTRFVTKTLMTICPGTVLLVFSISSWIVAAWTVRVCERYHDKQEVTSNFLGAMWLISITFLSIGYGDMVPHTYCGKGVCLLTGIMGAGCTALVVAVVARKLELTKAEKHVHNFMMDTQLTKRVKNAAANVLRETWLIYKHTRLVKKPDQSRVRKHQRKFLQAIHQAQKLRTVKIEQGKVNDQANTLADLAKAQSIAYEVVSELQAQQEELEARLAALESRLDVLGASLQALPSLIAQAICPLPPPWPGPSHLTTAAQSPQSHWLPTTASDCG", "experiment": "NVS_IC_rKCaCh: NovaScreen (NVS) Ion Channel Assay for rat Potassium Channel, Ca2+ Act., VI (KCaCh) (AID 2283336)", "outline": "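Radioligand binding to rat forebrain membranes, cell-free, read 1 hour after dosing by filter-based scintillation counting. Compounds first run in duplicate at 25 uM, actives then in concentration series; loss of signal vs DMSO indicates displacement.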"}, "[5]": {"experiment": "NVS_IC_rCaBTZCHL: NovaScreen (NVS) Ion Channel Assay for Calcium Channel, Type L, Benzothiazepine Site (CaBTZCHL) (AID 2283337)", "outline": "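Scintillation counting of filter-bound radioligand gave the read-out, with reduced binding versus DMSO scored as activity. Membranes came from rat cortex and were read 1.5 h after compound addition. Chemicals were screened first in duplicate at 25 uM.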"}, "[6]": {"experiment": "NVS_IC_rCaDHPRCh_L: NovaScreen (NVS) Ion Channel Assay for rat Calcium Channel, Type L, Dihydropyridine Site (CaDHPRCh_L) (AID 2283320)", "outline": "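Radioligand binding to dihydropyridine site on rat cortical membranes, filter-based scintillation counting, 1 h after dosing. Screened in duplicate at 25 uM; actives rerun in concentration-response up to 50 uM. Loss of signal versus DMSO baseline.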"}, "[7]": {"target": "Voltage-gated inwardly rectifying potassium channel KCNH2 (Homo sapiens) (UniProt Q12809)", "sequence (Q12809 whole entry, looked up)": "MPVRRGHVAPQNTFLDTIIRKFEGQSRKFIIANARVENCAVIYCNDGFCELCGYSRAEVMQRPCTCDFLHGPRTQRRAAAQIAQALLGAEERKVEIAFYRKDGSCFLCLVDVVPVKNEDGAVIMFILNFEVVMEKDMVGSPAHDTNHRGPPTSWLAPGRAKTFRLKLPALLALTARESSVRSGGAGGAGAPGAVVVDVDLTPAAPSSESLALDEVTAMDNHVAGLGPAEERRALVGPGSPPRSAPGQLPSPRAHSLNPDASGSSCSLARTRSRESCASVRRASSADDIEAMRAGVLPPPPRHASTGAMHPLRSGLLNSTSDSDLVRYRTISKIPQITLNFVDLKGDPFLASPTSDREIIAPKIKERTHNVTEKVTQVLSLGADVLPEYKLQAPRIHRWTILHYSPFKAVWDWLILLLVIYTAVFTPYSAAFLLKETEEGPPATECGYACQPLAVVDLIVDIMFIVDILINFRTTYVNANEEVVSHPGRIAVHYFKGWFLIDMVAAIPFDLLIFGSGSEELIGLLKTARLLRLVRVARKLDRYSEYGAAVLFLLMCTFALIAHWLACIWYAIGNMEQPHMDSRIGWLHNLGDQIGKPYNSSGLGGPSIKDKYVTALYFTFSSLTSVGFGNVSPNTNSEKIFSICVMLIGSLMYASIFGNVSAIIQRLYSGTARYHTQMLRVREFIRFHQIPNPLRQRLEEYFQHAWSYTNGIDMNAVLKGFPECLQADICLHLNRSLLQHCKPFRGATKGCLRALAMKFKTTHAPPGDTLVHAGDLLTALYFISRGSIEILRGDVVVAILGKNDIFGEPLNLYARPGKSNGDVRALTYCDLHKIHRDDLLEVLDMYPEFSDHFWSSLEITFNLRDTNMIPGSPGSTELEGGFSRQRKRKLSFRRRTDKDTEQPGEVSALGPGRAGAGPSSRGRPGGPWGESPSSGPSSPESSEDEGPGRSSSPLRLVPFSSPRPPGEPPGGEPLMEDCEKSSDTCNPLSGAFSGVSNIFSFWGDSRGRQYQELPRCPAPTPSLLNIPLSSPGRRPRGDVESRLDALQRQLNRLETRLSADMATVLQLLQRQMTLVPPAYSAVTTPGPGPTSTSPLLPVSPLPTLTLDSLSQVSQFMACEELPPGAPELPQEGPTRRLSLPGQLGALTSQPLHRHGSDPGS", "experiment": "NVS_IC_hKhERGCh: NovaScreen (NVS) Ion Channel Assay for human Potassium Channel ERG (KhERGCh) (AID 2283333)", "outline": "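Cell-free radioligand competition binding on hERG protein extracted from CHO cells, read by filter-based scintillation counting 0.75 h after dosing. Primary screen at 25 uM in duplicate, actives followed in concentration series. Signal loss fitted versus DMSO.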"}, "[8]": {"target": "bovine Gamma-Aminobutyric Acid Type A Receptor BDZ, alpha 5 site (GABARa5), GABRA5 (gene 523515) (UniProt Q08E50)", "sequence (Q08E50 whole entry, looked up)": "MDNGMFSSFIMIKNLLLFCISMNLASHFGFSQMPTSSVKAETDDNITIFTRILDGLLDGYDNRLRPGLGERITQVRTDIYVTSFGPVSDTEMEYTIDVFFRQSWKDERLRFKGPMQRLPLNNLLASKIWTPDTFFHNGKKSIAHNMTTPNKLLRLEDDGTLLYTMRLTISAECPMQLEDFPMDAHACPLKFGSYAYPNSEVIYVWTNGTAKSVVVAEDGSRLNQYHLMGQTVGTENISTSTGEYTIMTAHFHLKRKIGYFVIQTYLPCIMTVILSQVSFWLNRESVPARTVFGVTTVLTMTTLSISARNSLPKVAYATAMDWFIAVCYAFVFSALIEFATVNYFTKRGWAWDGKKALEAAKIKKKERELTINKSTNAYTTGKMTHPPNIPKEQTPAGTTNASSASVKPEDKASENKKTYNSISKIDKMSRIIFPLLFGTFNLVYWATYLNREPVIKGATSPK", "experiment": "NVS_LGIC_bGABARa5: NovaScreen (NVS) Ligand-Gated Ion Channel Assay for bovine Gamma-Aminobutyric Acid Type A Receptor BDZ, alpha 5 site (GABARa5) (AID 2283323)", "outline": "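Radioligand competitive displacement binding on bovine hippocampal membranes, read 1 hr after dosing by filter-based scintillation counting. Primary screen at 25 uM in duplicate; actives (e.g. ≥30% inhibition) then run in concentration-response up to 50 uM.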"}, "[9]": {"target": "human Serotonin, 5-Hydroxytryptamine Receptor 3 (5HT3), HTR3A (gene 3359) (UniProt P46098)", "sequence (P46098 whole entry, looked up)": "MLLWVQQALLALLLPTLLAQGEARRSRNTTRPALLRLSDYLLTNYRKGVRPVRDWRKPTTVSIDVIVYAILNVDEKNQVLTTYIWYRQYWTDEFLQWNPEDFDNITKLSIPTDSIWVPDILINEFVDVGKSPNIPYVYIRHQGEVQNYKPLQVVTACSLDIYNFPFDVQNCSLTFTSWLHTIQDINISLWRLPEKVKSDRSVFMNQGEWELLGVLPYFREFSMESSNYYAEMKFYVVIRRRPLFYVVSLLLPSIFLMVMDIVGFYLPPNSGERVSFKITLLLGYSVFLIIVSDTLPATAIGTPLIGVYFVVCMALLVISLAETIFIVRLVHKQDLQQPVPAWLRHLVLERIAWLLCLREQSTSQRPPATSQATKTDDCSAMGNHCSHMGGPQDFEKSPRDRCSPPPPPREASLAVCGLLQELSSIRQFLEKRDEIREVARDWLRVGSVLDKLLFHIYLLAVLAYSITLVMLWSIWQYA", "experiment": "NVS_LGIC_h5HT3: NovaScreen (NVS) Ligand-Gated Ion Channel Assay for human Serotonin, 5-Hydroxytryptamine Receptor 3 (5HT3) (AID 2283325)", "outline": "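Radioligand displacement binding to human 5-HT3 from HEK293 membranes, read by filter-based scintillation counting after 1 h. Screen at 25 uM in duplicate; chemicals passing threshold were retested in concentration-response up to 50 uM.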"}, "[10]": {"target": "rat Thyrotropin Releasing Hormone Receptor (TRH), Trhr (gene 25570) (UniProt Q01717)", "experiment": "NVS_GPCR_rTRH: NovaScreen (NVS) G Protein-Coupled Receptor Assay for rat Thyrotropin Releasing Hormone Receptor (TRH) (AID 2283329)", "outline": "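Cell-free radioligand binding on rat forebrain membranes; bound tracer measured by filter-based scintillation counting 4 hours after dosing. Loss of signal versus DMSO baseline indicates displacement; primary screen at 25 uM in duplicate, actives then run in concentration series.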"}, "[11]": {"target": "rat Peripheral-type Benzodiazepine Receptor (PBR), Tspo (gene 24230) (UniProt P16257)", "sequence (P16257 whole entry, looked up)": "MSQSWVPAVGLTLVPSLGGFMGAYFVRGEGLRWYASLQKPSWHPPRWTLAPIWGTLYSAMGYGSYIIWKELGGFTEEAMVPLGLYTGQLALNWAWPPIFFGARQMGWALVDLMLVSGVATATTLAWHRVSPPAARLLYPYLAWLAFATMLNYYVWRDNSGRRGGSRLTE", "experiment": "NVS_MP_rPBR: NovaScreen (NVS) Membrane Protein Assay for rat Peripheral-type Benzodiazepine Receptor (PBR) (AID 2283335)", "outline": "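Rat kidney membranes; radioligand binding with displacement, filter-based scintillation counting, 1 h incubation. Primary screen in duplicate at 25 uM, actives followed in concentration series; loss of binding vs DMSO.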"}, "[12]": {"target": "human Androgen Receptor (AR), AR (gene 367) (UniProt P10275)", "sequence (P10275 whole entry, looked up)": "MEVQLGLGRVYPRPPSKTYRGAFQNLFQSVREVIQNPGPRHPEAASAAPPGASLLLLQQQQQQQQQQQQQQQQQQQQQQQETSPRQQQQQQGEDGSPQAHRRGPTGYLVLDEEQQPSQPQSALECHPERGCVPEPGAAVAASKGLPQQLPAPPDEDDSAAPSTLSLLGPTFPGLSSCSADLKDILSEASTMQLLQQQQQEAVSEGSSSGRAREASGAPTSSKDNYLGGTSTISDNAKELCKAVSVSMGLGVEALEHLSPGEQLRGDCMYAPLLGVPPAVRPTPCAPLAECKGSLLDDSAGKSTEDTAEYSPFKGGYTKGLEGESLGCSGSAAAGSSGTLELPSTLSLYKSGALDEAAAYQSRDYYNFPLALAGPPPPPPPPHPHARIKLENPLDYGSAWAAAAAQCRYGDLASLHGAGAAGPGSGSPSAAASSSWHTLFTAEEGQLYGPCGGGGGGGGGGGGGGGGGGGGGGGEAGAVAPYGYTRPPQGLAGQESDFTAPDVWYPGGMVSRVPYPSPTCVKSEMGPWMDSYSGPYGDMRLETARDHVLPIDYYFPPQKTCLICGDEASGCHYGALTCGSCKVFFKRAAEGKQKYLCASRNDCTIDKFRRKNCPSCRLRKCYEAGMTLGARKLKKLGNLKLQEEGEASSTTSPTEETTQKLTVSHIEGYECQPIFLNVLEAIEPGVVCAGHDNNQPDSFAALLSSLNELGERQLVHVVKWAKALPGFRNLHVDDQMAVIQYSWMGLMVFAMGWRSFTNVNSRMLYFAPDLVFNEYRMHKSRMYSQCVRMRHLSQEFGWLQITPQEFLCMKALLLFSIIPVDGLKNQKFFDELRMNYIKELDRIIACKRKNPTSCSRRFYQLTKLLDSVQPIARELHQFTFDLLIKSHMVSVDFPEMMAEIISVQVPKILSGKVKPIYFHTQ", "experiment": "NVS_NR_hAR: NovaScreen (NVS) Nuclear Receptor Binding Assay for human Androgen Receptor (AR) (AID 2283332)", "outline": "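Actives from a duplicate 25 uM single-point screen went on to concentration series. Read-out after 20 h was scintillation counting of displaced radioligand in LnCAP extract, with DMSO as baseline.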"}, "[13]": {"target": "human Constitutive Androstane Receptor (CAR), NR1I3 (gene 9970) (UniProt Q14994)", "sequence (Q14994 whole entry, looked up)": "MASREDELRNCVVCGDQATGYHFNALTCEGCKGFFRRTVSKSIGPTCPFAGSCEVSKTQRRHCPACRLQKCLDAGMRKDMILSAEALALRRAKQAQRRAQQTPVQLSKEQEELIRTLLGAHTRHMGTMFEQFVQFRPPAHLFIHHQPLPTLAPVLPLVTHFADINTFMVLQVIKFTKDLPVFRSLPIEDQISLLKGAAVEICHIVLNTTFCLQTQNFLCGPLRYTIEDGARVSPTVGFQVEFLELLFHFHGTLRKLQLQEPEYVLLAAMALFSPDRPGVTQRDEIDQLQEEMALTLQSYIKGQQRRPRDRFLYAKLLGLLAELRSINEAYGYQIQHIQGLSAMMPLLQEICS", "experiment": "NVS_NR_hCAR_Agonist: NovaScreen (NVS) Nuclear Receptor Binding Assay for human Constitutive Androstane Receptor Agonism (CAR) (AID 2283328)", "outline": "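Cell-free TR-FRET binding readout with extracted human CAR protein, read 1 h after dosing. Gain of signal fitted against DMSO baseline. Single-concentration duplicates at 25 uM, then concentration-response up to 50 uM for actives.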"}, "[14]": {"target": "rat Glutamate, MK-801 Agonist Site (GluNMDA_MK801), Grin1 (gene 24408) (UniProt P35439)", "experiment": "NVS_LGIC_rGluNMDA_MK801_Agonist: NovaScreen (NVS) Ligand-Gated Ion Channel Assay for rat Glutamate, MK-801 Agonist Site (GluNMDA_MK801) (AID 2283340)", "outline": "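Radioligand binding at MK-801 site in rat forebrain membranes, 1.5 h incubation, filter-based scintillation counting. Initially 25 uM in duplicate; actives then run in concentration-response up to 50 uM, fitted for gain of signal versus DMSO.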"}, "[15]": {"target": "rat Glycine Receptor, Strychnine-sensitive (GlyRStrySens), Glra1 (gene 25674) (UniProt P07727)", "experiment": "NVS_LGIC_rGlyRStrySens: NovaScreen (NVS) Ligand-Gated Ion Channel Assay for rat Glycine Receptor, Strychnine-sensitive (GlyRStrySens) (AID 2283341)", "outline": "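Radioligand displacement on rat spinal cord membranes, 1 hr, filter scintillation read-out. Single-concentration duplicate screen at 25 uM; chemicals meeting threshold (e.g., 30% inhibition) rerun in concentration-response up to 50 uM. Loss of binding fitted versus DMSO.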"}}, "note": "Inconclusive results are not listed. Calls of active or inactive are those of the source. How the source made its calls: active means hit-call score of the fitted dose curve at least 0.9, where 1 is the maximum; inconclusive means response in the unintended direction; inactive means score below 0.9."}
{"smiles": "COc1ccc(OC(F)(F)F)cc1CN[C@H]1CCCN[C@H]1c1ccccc1", "values": [{"measurement": "outcome", "setting": "NCBI gene 24521", "value": "inactive"}, {"measurement": "AC50", "setting": "[1]", "value": "0.623 µM (active)"}, {"measurement": "outcome", "setting": "[2]", "value": "inactive"}, {"measurement": "AC50", "setting": "[3]", "value": "2 µM (active)"}, {"measurement": "outcome", "setting": "[4]", "value": "inactive"}, {"measurement": "AC50", "setting": "[5]", "value": "1.24 µM (active)"}]}
{"smiles": "CN(C)C(=O)NC1(c2ccccc2)CCN(CCC[C@]2(c3ccc(Cl)c(Cl)c3)CCCN(C(=O)c3ccccc3)C2)CC1", "values": [{"measurement": "AC50", "setting": "[6]", "value": "0.988 µM (active)"}, {"measurement": "AC50", "setting": "[1]", "value": "0.327 µM (active)"}, {"measurement": "AC50", "setting": "[7]", "value": "1.24 µM (active)"}, {"measurement": "outcome", "setting": "[4]", "value": "inactive"}, {"measurement": "AC50", "setting": "[5]", "value": "1.24 µM (active)"}]}
{"smiles": "CC(C)c1cccc(C(C)C)c1NC(=O)NS(=O)(=O)c1cc(C(C)(C)O)co1", "values": [{"measurement": "outcome", "setting": "[8]", "value": "inactive"}]}
{"smiles": "Cn1cnc2c1c(=O)[nH]c(=O)n2C", "values": [{"measurement": "outcome", "setting": "[1]", "value": "inactive"}, {"measurement": "outcome", "setting": "[7]", "value": "inactive"}]}
{"smiles": "C/C=C/C=C/C(=O)O", "values": [{"measurement": "outcome", "setting": "[9]", "value": "inactive"}]}
{"smiles": "CN(C)C(=O)NC1(c2ccccc2)CCN(CC[C@@]2(c3ccc(F)c(F)c3)CN(C(=O)c3ccccc3)CCO2)CC1", "values": [{"measurement": "AC50", "setting": "[6]", "value": "3.38 µM (active)"}, {"measurement": "AC50", "setting": "[1]", "value": "6.43 µM (active)"}, {"measurement": "AC50", "setting": "[5]", "value": "2.2 µM (active)"}]}
{"smiles": "CCCCc1nc2cccnc2n1Cc1ccc(-c2ccccc2-c2nnn[nH]2)cc1", "values": [{"measurement": "outcome", "setting": "[8]", "value": "inactive"}, {"measurement": "outcome", "setting": "[10]", "value": "inactive"}, {"measurement": "AC50", "setting": "[11]", "value": "14.6 µM (active)"}]}
{"smiles": "O=C1NC(=O)C(c2ccccc2)(c2ccccc2)N1", "values": [{"measurement": "outcome", "setting": "[1]", "value": "inactive"}]}
{"smiles": "Cc1cc(SC2=C(O)C[C@@](CCc3ccc(N)cc3)(C(C)C)OC2=O)c(C(C)(C)C)cc1CO", "values": [{"measurement": "outcome", "setting": "[1]", "value": "inactive"}, {"measurement": "outcome", "setting": "[2]", "value": "inactive"}, {"measurement": "outcome", "setting": "[9]", "value": "inactive"}, {"measurement": "AC50", "setting": "[12]", "value": "9.33 µM (active)"}, {"measurement": "outcome", "setting": "[7]", "value": "inactive"}, {"measurement": "outcome", "setting": "[11]", "value": "inactive"}]}
{"smiles": "CCCCCCCCCC[N+](C)(C)[O-]", "values": [{"measurement": "AC50", "setting": "[1]", "value": "19.1 µM (active)"}]}
{"smiles": "COC(=O)[C@H]1[C@H]2C[C@@H]3c4[nH]c5cc(OC)ccc5c4CCN3C[C@H]2C[C@@H](OC(=O)c2cc(OC)c(OC)c(OC)c2)[C@@H]1OC", "values": [{"measurement": "AC50", "setting": "[6]", "value": "11.6 µM (active)"}, {"measurement": "AC50", "setting": "[1]", "value": "5.49 µM (active)"}, {"measurement": "outcome", "setting": "[7]", "value": "inactive"}, {"measurement": "AC50", "setting": "[5]", "value": "6.93 µM (active)"}]}
{"smiles": "CCCCC(CC)COC(=O)CCCCCCCC(=O)OCC(CC)CCCC", "note": "(stereo not given)", "values": [{"measurement": "outcome", "setting": "[1]", "value": "inactive"}]}
{"smiles": "CO[C@@H]1COCC[C@@H]1N[C@@H]1CC[C@@](C(=O)N2CCc3ncc(C(F)(F)F)cc3C2)(C(C)C)C1", "values": [{"measurement": "AC50", "setting": "[1]", "value": "9.94 µM (active)"}]}
{"smiles": "CCOCCOCCO", "values": [{"measurement": "outcome", "setting": "NCBI gene 24521", "value": "inactive"}]}
{"smiles": "CC(C)NCC(O)c1ccc(O)c(O)c1", "note": "(stereo not given)", "values": [{"measurement": "outcome", "setting": "[2]", "value": "inactive"}]}
{"smiles": "CC(C)OC(=O)C(C)(C)Oc1ccc(C(=O)c2ccc(Cl)cc2)cc1", "values": [{"measurement": "outcome", "setting": "[13]", "value": "inactive"}]}
{"smiles": "CCCCCCC(CCCCCCCCCCC(=O)OCC(COC(C)=O)OC(C)=O)OC(C)=O", "note": "(stereo not given)", "values": [{"measurement": "outcome", "setting": "[7]", "value": "inactive"}]}
{"smiles": "O=C(O)c1[nH]n(-c2ccc(S(=O)(=O)O)cc2)c(=O)c1N=Nc1ccc(S(=O)(=O)O)cc1", "values": [{"measurement": "outcome", "setting": "[7]", "value": "inactive"}, {"measurement": "AC50", "setting": "[5]", "value": "10.4 µM (active)"}]}
{"smiles": "O=C1OC(c2ccc(O)cc2)(c2ccc(O)cc2)c2ccccc21", "values": [{"measurement": "outcome", "setting": "[4]", "value": "inactive"}]}
{"smiles": "c1ccc2occc2c1", "values": [{"measurement": "outcome", "setting": "[4]", "value": "inactive"}]}
{"smiles": "NC1CCCCC1", "values": [{"measurement": "outcome", "setting": "[14]", "value": "inactive"}]}
{"smiles": "CCCCC(CC)CO", "note": "(stereo not given)", "values": [{"measurement": "outcome", "setting": "[15]", "value": "inactive"}]}
